PubChem BioAssay (NCI)
About 83,000 compounds went through this panel and 20% of them were active in at least one assay; those are over-represented in the sample as a whole.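 Compound tested at a single concentration for 48 hours in 96-well plates; a percent growth value below 10 was scored as active.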 Unmarked numbers belong to inactive results. Active and inactive are the calls of the source.

Legend:
Test in all cases: NCI-60 one-dose screen, 48 h (100 = growth as untreated, 0 = no growth, -100 = all killed)
Conditions in all cases: 10 µM
NCI-H23 lung = tested on: NCI-H23 lung
NCI-H226 lung = tested on: NCI-H226 lung
NCI-H322M lung = tested on: NCI-H322M lung
HOP-62 NSCLC = tested on: HOP-62 NSCLC
NCI-H460 lung = tested on: NCI-H460 lung
NCI-H522 lung = tested on: NCI-H522 lung
A549/ATCC NSCLC = tested on: A549/ATCC NSCLC
786-0 renal = tested on: 786-0 renal
COLO 205 colon = tested on: COLO 205 colon
DU-145 prostate = tested on: DU-145 prostate

Structure (SMILES) | growth (NCI-H23 lung) | growth (NCI-H226 lung) | growth (NCI-H322M lung) | growth (HOP-62 NSCLC) | growth (NCI-H460 lung) | growth (NCI-H522 lung) | growth (A549/ATCC NSCLC) | growth (786-0 renal) | growth (COLO 205 colon) | growth (DU-145 prostate)
Cc1cc2ccccc2nc1-c1ccccc1F | 109% | 98.9% | 128% | 94.6% | 107% | 122% | 92.4% | 95.1% | 110% | 116%
O=C(Nc1ccc(OS(=O)(=O)c2ccccc2)cc1)C12CC3CC(CC(C3)C1)C2 | 51.5% | 60.4% | 68.7% | 74.4% | 35.5% | 50.9% | 41.6% | 57.5% | -0.16% (active) | 71.6%
NC(=S)N=Nc1c(O)c2ccccc2c2ccccc12 | 6.64% (active) | 94.2% | 82.3% | 29.8% | 51.9% | 44.8% | 23.7% | 101% | 92.3% | -8.94% (active)
CCCCCCc1cc(N=Nc2ccc(S(=O)(=O)Nc3cc(C)nc(C)n3)cc2)c(O)cc1O | 102% | 98% | 93.5% | 107% | 110% | 90.1% | 106% | 102% | 103% | 114%
O=C(Nc1ccc(Cl)c([N+](=O)[O-])c1)Nc1nc2ccccc2s1 | 64.5% | 86.4% | 101% | 90.1% | 82% | 36.1% | 27.2% | 90.3% | 108% | 107%
CCN(CC)CCCOCCCNc1cc(OC)cc2cccnc12 | 83.8% | 85% | 98.7% | 91.7% | 103% | 82.5% | 93.4% | 104% | 31.2% | 116%
ClCCOCCn1cnc2c(Cl)nc(Cl)nc21 | 55.1% | 74.8% | 89.9% | 88.6% | 28.5% | 60.1% | 60.7% | 87.6% | 88.1% | -5.51% (active)
Cn1c([N+](=O)[O-])cnc1/C=C1\Oc2cc(Cl)ccc2C1=O | -22.8% (active) | 59.5% | 60.4% | 16.5% | -32.1% (active) | -53.8% (active) | 3.98% (active) | -6.4% (active) | -52.9% (active) | -18.3% (active)
CCOC(=O)N1C/C(=C/c2ccc(OC)cc2)C(=O)/C(=C/c2ccc(OC)cc2)C1 | 46.3% | 23.8% | 71.1% | 29.5% | 42% | 39% | 21.4% | -2.34% (active) | 24.5% | 17.7%
Cc1cccc2c1O/C(=C\c1ccc([N+](=O)[O-])o1)C2=O | -39.8% (active) | -57.8% (active) | 37.9% | -25.6% (active) | -58.5% (active) | -77.4% (active) | -12.2% (active) | -39.5% (active) | -84.3% (active) | -62.7% (active)
CNc1ncc(-c2ccc(C(F)(F)F)cc2)c(NC2CCCCCC2)n1 | 62.6% | 70.3% | 76.6% | 92.6% | 87.8% | 57.6% | 69.1% | 79.4% | 68.5% | 91%
CN(C)CCCn1c(=O)c2ccccc2c2cnc3[nH]ccc3c21 | 13.8% | -0.537% (active) | 9.79% (active) | -1.44% (active) | -6.21% (active) | -38.9% (active) | 1.69% (active) | 15.2% | -31.3% (active) | -0.745% (active)
CCCCCC(=O)c1ccc(OCCCN2CCN(C(=O)OCC)CC2)cc1 | 81.2% | 73% | 119% | 108% | 99.1% | 101% | 94.8% | 97.5% | 96.3% | 107%
C#Cc1ccc(-n2c(/C=C/c3ccc(O)c(OC)c3)nc3ncccc3c2=O)cc1 | 102% | 93.9% | 98.2% | 95.3% | 103% | 79% | 90.3% | 105% | 109% | 111%
